# Records with an inconclusive call do not appear. Calls of active or inactive are those of the source. Calls follow the shape of the dose curve; as a rule, active = well fitted inhibition curve with a large enough effect; inconclusive = small, poorly fitted or top-dose-only effect, or effect the other way; inactive = flat fitted curve, though single readings scatter.
# Biological target: Lysosomal acid glucosylceramidase (Homo sapiens) (UniProt P04062)
# Experiment: qHTS Assay for Inhibitors and Activators of N370S glucocerebrosidase as a Potential Chaperone Treatment of Gaucher Disease: Activity in Non-Mutant Spleen Homogenate Using a Red Fluorescent Substrate
# Details: red fluorogenic substrate GCase activity; series mostly up to 50.2 µM
# From the text: NIH Chemical Genomics Center [NCGC]
# NIH Molecular Libraries Probe Production Centers Network [MLPCN]
# Assay Submitter (PI): Wei Zheng
# Glucocerebrosidase (GC) catalyzes the hydrolysis of beta-glucocerebroside to glucose and ceramide in lysosomes. Mutations in the glucocerebrosidase gene result in Gaucher disease, an autosomal recessive lysosomal storage disorder. Many of the mutations encountered in patients with Gaucher disease are missense alterations that may cause misfolding, decreased stability and/or mistrafficking of this lysosomal protein. […] These inhibitors include iminosugar analogs and three non-iminosugar inhibitors identified from a previous HTS of 62,000 compounds with the wild type recombinant enzyme. However, the enhancement of enzyme activity by the chaperone action of an enzyme inhibitor must be balanced against the direct inhibition of the enzyme. An enzyme activator could also function as a chaperone by binding to the enzyme and helping to correct its misfolding and mistrafficking. While activators for GC have not yet been identified, they may have better therapeutic potential than inhibitors. Therefore the discovery and development of chemical activators may provide a new strategy for the chaperone therapy.
# We have optimized a new assay using N370S mutant GC derived from the spleen of a Gaucher patient. […] In addition, the MLPCN compound library has expanded, which increases the chance of finding new and better probes.
# This confirmation assay tests for compound activity in spleen homogenate containing wildtype enzyme using an alternate resorufin-based substrate.
# NCGC Assay Protocol Summary:
# This is a fluorogenic enzyme assay with resorufin-beta-D-glucopyranoside as the substrate and wildtype glucocerebrosidase from human spleen homogenate as the enzyme preparation. Upon the hydrolysis of this fluorogenic substrate, the resulting product, […] which can be detected by a standard fluorescence plate reader. Data were normalized to the controls for basal activity (without enzyme) and 100% activity (with enzyme). The AC50 values were determined from concentration-response data modeled with the standard Hill equation.
# Assay buffer: 50 mM citric acid (titrated with potassium phosphate to pH 5.0), 100 mM potassium chloride, 10 mM sodium chloride, 1 mM magnesium chloride, 0.01% Tween-20.
# 1536-well assay protocol:
# (1) Add 2 ul/well of spleen homogenate (27 ug final)
# (2) Add 23 nL compounds in DMSO solution. The final titration was 0.5 nM to 58 uM.
# (3) Add 2 ul of substrate (1 mM final)
# (4) Incubate at 37C for 40 min.
# (5) Add 2 ul stop solution (1M NaOH and 1M Glycine mixture, pH 10)
# (6) Detect the assay plate in a ViewLux plate reader (PerkinElmer) with Ex=365 nm and Em=440nm.
# Keywords: Glucocerebrosidase, beta-glucosidase, Gaucher Disease, pharmacological chaperone, chaperone therapy, high throughput screening, glucocerebrosidase inhibitor, MLSMR, MLSCN, NIH Roadmap, qHTS and NCGC
# Sequence of Lysosomal acid glucosylceramidase (Homo sapiens) (P04062 whole entry, looked up): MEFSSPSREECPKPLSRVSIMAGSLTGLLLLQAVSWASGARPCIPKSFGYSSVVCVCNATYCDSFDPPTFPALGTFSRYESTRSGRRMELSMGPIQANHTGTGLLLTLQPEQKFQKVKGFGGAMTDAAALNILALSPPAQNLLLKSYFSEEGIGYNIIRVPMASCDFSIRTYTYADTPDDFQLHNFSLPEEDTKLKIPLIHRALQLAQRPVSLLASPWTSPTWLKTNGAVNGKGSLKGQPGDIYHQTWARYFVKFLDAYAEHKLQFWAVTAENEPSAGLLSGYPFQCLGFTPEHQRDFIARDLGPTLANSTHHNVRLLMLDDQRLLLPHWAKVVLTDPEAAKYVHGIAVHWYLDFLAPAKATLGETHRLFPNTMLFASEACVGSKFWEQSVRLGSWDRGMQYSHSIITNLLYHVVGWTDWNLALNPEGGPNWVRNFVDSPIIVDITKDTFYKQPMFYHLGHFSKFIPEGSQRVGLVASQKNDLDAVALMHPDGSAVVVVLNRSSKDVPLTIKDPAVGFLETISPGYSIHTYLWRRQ
row,Structure (SMILES),Potency
1,Cc1ccccc1-c1nccc(NCc2cccs2)n1,14100 nM (active)
2,O=S(=O)(c1ccccc1)N1CCN(c2nc(-c3cccs3)nc3ccccc23)CC1,316 nM (active)
3,CN(c1ccc(C(=O)Nc2nccs2)cc1)S(=O)(=O)c1ccccc1,35500 nM (active)
4,Cc1cc(N2CCC(C)CC2)nc2ccc(NC(=O)C3CCC(C)CC3)cc12 (stereo not given),5010 nM (active)
5,Cc1cc(N2CCCCC2)nc2ccc(NC(=O)C3CCC(C)CC3)cc12 (stereo not given),7940 nM (active)
6,Cc1ccc(S(=O)(=O)N2CCN(c3nc(-c4cccs4)nc4ccccc34)CC2)cc1,316 nM (active)
7,O=S(=O)(c1cccc(C(F)(F)F)c1)N1CCN(c2nc(-c3cccs3)nc3ccccc23)CC1,794 nM (active)
8,Cc1cc(N2CCOCC2)nc2ccc(NC(=O)CCC3CCCC3)cc12,3160 nM (active)
9,CCOc1ccc(N(CC(=O)NC2CCCCCC2)S(=O)(=O)c2c(C)[nH]c(=O)[nH]c2=O)cc1,1410 nM (active)
10,O=[N+]([O-])c1ccccc1S(=O)(=O)N1CCN(c2nc(-c3cccs3)nc3ccccc23)CC1,562 nM (active)
11,CCc1cc(C(=O)N/N=C/c2c(C)[nH]c3ccccc23)cs1,inactive
12,Cc1cccc(Nc2nc(NCCO)nc(N3CCCC3)n2)c1,inactive
13,N#Cc1ccc(S(=O)(=O)N2CCN(c3nc(-c4cccs4)nc4ccccc34)CC2)cc1,794 nM (active)
14,O=S(=O)(c1ccc(F)cc1)N1CCN(c2nc(-c3cccs3)nc3ccccc23)CC1,794 nM (active)
15,CCCCNC(=O)c1ccc(NS(=O)(=O)c2ccccc2)cc1,inactive
16,CC(=O)c1ccc(S(=O)(=O)N2CCN(c3nc(-c4cccs4)nc4ccccc34)CC2)cc1,1120 nM (active)
17,O=C(CSc1nccc(-c2cccs2)n1)Nc1cccc(Cl)c1,inactive
18,O=C(COc1ccccc1C(=O)c1cnn(-c2ccccc2)c1)Nc1ccccc1,inactive
19,CCN(CC)c1cc(C)c2cc(NC(=O)C3CCC(C)CC3)ccc2n1 (stereo not given),15800 nM (active)
20,O=C(/C=C/c1ccc(O)cc1)c1ccc(O)cc1O,3980 nM (active)

# Source: PubChem BioAssay AID2588 (National Center for Advancing Translational Sciences (NCATS), 2010)
